# Screening results deposited in PubChem BioAssay by National Center for Advancing Translational Sciences (NCATS).
# This excerpt belongs to a sample that is enriched for hits.
# IL-1B inflam inh: blocks inflammasome-driven IL-1 beta release; actives 4.7% (n = 360,000); THP-1 LPS/ATP IL-1B secretion, AlphaLISA, 16 h; stronger effect = lower value; activity change, % at 57.5 µM; AID 743279; in the data active means activity change below about -50%; inconclusive means mostly about -30% to -49%
#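 Secreted IL-1B measured by AlphaLISA bead assay after 16 h compound exposure of THP-1 cells; compounds (final up to 57.5 uM) added 1 h before LPS (250 ng/mL) and ATP (1.25 mM) stimulation; lower signal means less secretion.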
# HT1080 IDH1KD tx: toxicity to HT-1080 IDH1 knockdown cells (counter line). HT-1080 IDH1 knockdown viability, ATP luminescence, 48 h. AID 686971. actives 2% (n = 360,000). Potency, µM (highest dose often 46.1 µM), inactives show at the top dose activity, negative = toxicity, hits mostly cytotoxic;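 further: potency means the concentration at half of the fitted maximal effect; 0% = DMSO wells and -100% = cell-free medium wells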
#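 Knockdown cells (IDH1KD HT-1080) received compounds 2 h after plating at 750 cells/well and were kept 48 h at 37 °C in 5% FBS RPMI. A CellTiter-Glo luminescence read gave % activity for curve fitting.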
# DT40 TDP1 CPT: DT40-hTDP1 cell growth loss with CPT | chicken DT40 Tdp1-/-;hTDP1 cells + 20 nM CPT, ATP luminescence, 48 h | Potency, µM (top dose mostly 46.2 µM), without a hit: at the highest dose activity change, negative = growth inhibition, most hits filed as inhibitors | actives 12% (n = 420,000) | AID 686979; further: potency means the concentration at half of the fitted maximal effect; nearly all actives have a fitted effect of over 55% in size
#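 Cell growth measured by CellTiter-Glo luminescence after a minimum 48 h, 37 C compound exposure with 20 nM CPT in Tdp1-knockout DT40 cells stably expressing hTDP1, seeded 400/well; qHTS titration format.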
# 12-LOX inh: blocks human arachidonate 12S-lipoxygenase. actives 1.1% (n = 580,000). P18054. purified 12hLO, xylenol orange hydroperoxide absorbance. Potency, µM (top dose mostly 108 µM), inactives show at the highest dose activity change, negative = inhibition, actives largely listed as inhibitors; further: potency means the concentration at half of the fitted maximal effect
# Target sequence (P18054 whole entry, looked up): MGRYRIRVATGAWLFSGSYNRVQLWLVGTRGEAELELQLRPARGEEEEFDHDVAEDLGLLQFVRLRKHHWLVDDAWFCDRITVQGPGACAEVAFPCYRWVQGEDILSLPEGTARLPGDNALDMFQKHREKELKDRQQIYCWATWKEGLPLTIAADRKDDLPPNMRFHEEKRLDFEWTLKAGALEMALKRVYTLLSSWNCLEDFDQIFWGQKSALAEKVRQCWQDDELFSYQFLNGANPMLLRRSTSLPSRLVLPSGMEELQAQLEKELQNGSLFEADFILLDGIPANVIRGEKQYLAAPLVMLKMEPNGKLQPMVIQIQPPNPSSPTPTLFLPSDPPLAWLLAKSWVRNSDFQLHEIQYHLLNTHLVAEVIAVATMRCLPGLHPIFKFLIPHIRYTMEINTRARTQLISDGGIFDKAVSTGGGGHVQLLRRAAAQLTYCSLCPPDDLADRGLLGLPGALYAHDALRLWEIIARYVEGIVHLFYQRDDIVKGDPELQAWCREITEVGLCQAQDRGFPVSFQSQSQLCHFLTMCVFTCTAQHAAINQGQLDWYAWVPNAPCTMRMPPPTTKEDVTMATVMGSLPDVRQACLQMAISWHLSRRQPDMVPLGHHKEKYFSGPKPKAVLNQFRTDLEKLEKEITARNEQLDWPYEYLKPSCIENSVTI
#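 Purified human 12hLO (150 nM final) in 25 mM Hepes, 0.01% Triton X-100, pH 7.0 was preincubated 15 min at room temperature with compound. Then 40 uM arachidonic acid was added, 30 min. Hydroperoxide was read by Fe-XO absorbance ratio 573/405 nm.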
# HT1080-NT tox: kills 2HG-producing HT-1080-NT fibrosarcoma cells. HT-1080-NT fibrosarcoma viability, CellTiter-Glo ATP luminescence, 48 h. Potency, µM (series often up to 46.1 µM), for inactives: top-dose activity, negative = less viability, actives largely listed as cytotoxic. actives 1.6% (n = 360,000);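 further: NT is the 2HG producing partner of a matched IDH1 knockdown line; potency means the concentration at half of the fitted maximal effect; 0% = DMSO-treated cells and -100% = media-only wells without cells; nearly all actives have a fitted effect of over 55% in size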
#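 750 cells/well, RPMI + 5% FBS; 2 h settle, compound pin-transfer, 48 h at 37 degrees C. CellTiter-Glo 10 min RT, luminescence. Normalized to DMSO and media-only wells.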
# TDP1 cell noCPT: qHTS for Inhibitors of human tyrosyl-DNA phosphodiesterase 1 (TDP1): qHTS in cells in absence of CPT; DT40 Tdp1-/- hTDP1 cells, no CPT, ATP luminescence, 48 h; Potency, µM (titrated, usually from 46.2 µM), without a hit: at the top dose activity change, negative = growth inhibition, most hits filed as inhibitors; actives 15% (n = 420,000); AID 686978, 2013; further: potency means the concentration at half of the fitted maximal effect; nearly all actives have a fitted effect of over 55% in size
#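 Growth of hTDP1-complemented DT40 Tdp1-knockout cells is measured by ATP luminescence after at least 48 hr compound exposure at 37 °C, with DMSO substituting for the 20 nM CPT used in the parallel screen.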
# The depositor's hits bear a star; ? = inconclusive; . = not tested or not shown; ! = a repeat was not active; [ ] = another dose, or the depositor's remark. Unless noted, the call rests on the fitted dose curve; in most records, active means well fitted curve in the direction sought with a large enough effect; inconclusive means small, poorly fitted or top-dose-only effect, or another doubt; inactive means no such curve, though single readings can be large; an effect the other way counts as inactive or inconclusive. Unless noted, on the % scale 0 is the no-effect control and ±100 the full control effect.
SMILES,IL-1B inflam inh,HT1080 IDH1KD tx,DT40 TDP1 CPT,12-LOX inh,HT1080-NT tox,TDP1 cell noCPT
COc1cccc(-c2c(-c3cc(OC)cc(OC)c3)n(C)c3ccc(-c4ccc5cc[nH]c5c4)cc23)c1,0.5,-9.7%,18.4µM*,-14.1%,-29.4%,?
COC(=O)[C@H](C(C)C)N(Cc1ccccc1)S(=O)(=O)CCN1CCCC1,-6.1,-6.0%,?,-8.5%,-2.8%,?
Clc1cccc(Nc2nc(N3CCOCC3)nc(N3CCOCC3)n2)c1,?,0.0%,?,-21.0%,4.7%,?
CON(C)C(=O)CC(CN(Cc1ccccc1)C(=O)OC(C)(C)C)c1ccc(Cl)cc1 (stereo not drawn),-61.5*,-26.3%,23.1µM*,?,-24.2%,?
COc1ccc(Cl)cc1NC(=O)CN1c2ccccc2CC1C (stereo not drawn),21.2,?,?,-1.9%,?,?
COc1ccc(CNC(=O)C2Cc3c(-c4ccccc4)ccnc3O2)cc1OC (stereo not drawn),-11.9,-2.9%,?,3.0%,-18.7%,?
O=C1C(=O)c2ccccc2C(O)=C1CCCCl,-66.6*,?,5.8µM*,.,16.4µM*,4.11µM*
O=C(NCc1ccccc1)C1c2ccccc2OCC(=O)N1Cc1ccccc1 (stereo not drawn),-15.5,?,?,-23.6%,-87.3%,11.6µM*
COc1cc2nc(CN(C)CC(=O)Nc3ccc(F)cc3)[nH]c(=O)c2cc1OC,.,.,.,-38.7%,.,.
Nc1cc(Cl)ccc1C(=O)OCC(=O)NCc1cccs1,-84.6*,0.0%,?,25.9%,-2.7%,?
Cn1cnc2c1c(=O)n(Cc1ccccc1F)c(=O)n2C,.,.,.,30.9%,.,.
Cc1ccc(Nc2nc(Nc3ccc(C)c(C)c3)nc(N3CCOCC3)n2)cc1C,.,.,14.6µM*,-0.7%,.,10.3µM*
CCCNC(=O)c1cc(Cl)c(NC(=O)C2=C(C)OCCS2)cc1OC,-53.3*,-12.6%,?,8.5%,-3.9%,?
Cc1ccc(C)c(CN2C(=O)c3ccccc3S(=O)c3ccc(C(=O)NCCc4ccc(Cl)cc4)cc32)c1 (stereo not drawn),.,.,13µM*,-26.8%,.,7.31µM*
OC[C@@H]1O[C@H](CNCc2cccc(Cl)c2)[C@H](N2CCCC2)[C@@H]1O,.,.,.,-2.2%[176 µM],.,.
COCCn1ccc2nc(C)c(C(=O)N3CCN(c4ccccc4)CC3)cc2c1=O,.,.,.,34.1%,.,.
COC(=O)C1=C(O)/C(=C\c2cc(C)n(-c3ccccc3C)c2C)N=C1C,-26.0,0.0%,29.1µM*,?,-19.2%,?
CCC(CC)NCc1ccc2c(c1)c1ccccc1n2CC,-54.2*,-10.6%,18.4µM*,0.0%,-19.8%,25.9µM*
Cc1ccc(NC(=O)N2CCN(c3nnc(C)c4c(C)n(-c5ccccc5)nc34)CC2)cc1Cl,.,.,-24.9%,?,.,-6.2%
O=C(CCl)NN1C(=O)NC(c2ccccc2)(c2ccccc2)C1=O,-116.9*,16.4µM*,?,-14.0%,?,20.6µM*
CCOc1ccc(C(=O)Nc2ccc(S(=O)(=O)N(Cc3ccccc3)c3ccccc3)cc2)cc1,.,.,5.8µM*,-8.3%,.,5.17µM*
COc1ccc(C(=C(Cl)Cl)c2ccc(OC)cc2)cc1,.,.,.,-7.0%,.,.
CCOC(=O)[C@@H]1[C@H]2COc3ccc(Br)cc3[C@@H]2N2C(=O)N(c3ccc(Cl)cc3)C(=O)[C@@]12C,-0.3,-13.0%,20.6µM*,5.5%,-14.4%,16.4µM*
COc1ccccc1N1CCN(C(=O)CCS(=O)(=O)c2cc(Br)cc3c2N(C(C)=O)CC3)CC1,.,.,?,-24.4%,.,?
COC(=O)Cc1ccc(N(Cc2ccccc2F)S(=O)(=O)c2ccc(Cl)cc2)cc1,0.0,-20.5%,?,-10.7%,6.4%,14.6µM*
SMILES,IL-1B inflam inh,HT1080 IDH1KD tx,DT40 TDP1 CPT,12-LOX inh,HT1080-NT tox,TDP1 cell noCPT
Cn1ccc2c(N(Cc3ccccc3)Cc3ccccc3)cc3c(c21)C1CCC3O1 (stereo not drawn),0.0,-16.1%,?,11.2µM*,-19.4%,18.4µM*
Cc1ccc2nc(C(=O)N[C@H]3COC[C@H]3Cc3cc(C)no3)cn2c1,.,.,.,9.5%,.,.
O=C(NCC1CC1)[C@]1(C(F)(F)F)C[C@H](CCC2CCCCC2)CCCO1,37.6,25.4%,?,?,4.0%,23.1µM*
COc1ccccc1OCc1ccc(C(=O)Nc2ccncc2)o1,-19.1,?,?,15.5%,-8.7%,20.6µM*
O=C(N/N=C/c1ccc(N2CCOCC2)cc1)C1CC1,7.7,0.0%,7.9%,3.3%,-0.5%,-18.6%
CCCc1nc2ccccc2c(C(=O)OCC(=O)Nc2cccc(S(=O)(=O)N3CCOCC3)c2)c1CC,-10.0,?,11.6µM*,0.0%,?,?
COCC(C)n1c(C)cc(C(=O)Cn2nc(C(=O)O)c3ccccc3c2=O)c1C (stereo not drawn),4.9,0.9%,12.5%,-1.8%,1.7%,-1.6%
Cc1cc(C(=O)N2C[C@@H](CO)[C@H](c3ccccn3)C2)ccn1,.,.,.,3.8%,.,.
N#C/C(=C/c1ccc(OCc2ccc3ccccc3c2)cc1)c1nc2ccccc2[nH]1,.,.,.,-28.1%,.,.
Cc1ccc(C)c(N2CCN(c3c(CN4CCCC4)c(=O)oc4ccccc34)CC2)c1,.,.,20.6µM*,-25.1%,.,25.9µM*
c1ccc(C2=Nn3c(nnc3-c3cccs3)SC2)cc1,.,-1.5%,2.1%,71.6%,-4.5%,?
Oc1ccc(Cl)cc1CNC1CCCCC1,?,-2.3%,-0.6%,?,-5.5%,?
CCCc1c(C(=O)N2CCN(c3ccccc3OC)CC2)cnn1-c1ccccc1,-1.8,-1.1%,?,?,-10.1%,18.4µM*
CCN(CC)CCNC(=O)c1c2c(nc3ccccc13)C(=O)N(C1CCCCC1)C2,.,.,-7.1%,0.1%,.,7.1%
CCc1c(C)sc2c1CCN(C(=O)Nc1ccccc1C(F)(F)F)C2c1ccccc1 (stereo not drawn),.,.,?,-17.1%,.,7.31µM*
O=C1NCCCCCN(C(=O)c2ccco2)[C@H]2CCC[C@@H]12,.,.,.,18.5%,.,.
